Compound activity: PubChem BioAssay, Sanford-Burnham Center for Chemical Genomics
In the library only some 28% were active in any assay of this set; here they are far more common.
CYP2C9 act = increases human cytochrome P450 2C9 activity | P11712 | recombinant CYP2C9, luciferin-H conversion, luminescence; active compounds read high; factor 1 = untreated enzyme, 0 = blocked | activation factor at 5 µM | actives 1.4% (n = 96,000);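 active = activation factor of 2 or more for CYP2C9 at a 5 µM dose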;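 note: 0 = sulfaphenazole-blocked wells and 1 = vehicle-only wells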
CD11b adhes inh = blocks human CD11b/CD18 adhesion to fibrinogen | K562 CD11b/CD18 adhesion to fibrinogen, ATPlite luminescence; Mn2+ added to activate the integrin | inhibition, % at 10 µM | actives 0.54% (n = 93,000) | AID 1497;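 active = primary inhibition of 50% or more at 10 µM, then 40% or more on retest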
Target sequence (P05107 whole entry, looked up, other chains not shown): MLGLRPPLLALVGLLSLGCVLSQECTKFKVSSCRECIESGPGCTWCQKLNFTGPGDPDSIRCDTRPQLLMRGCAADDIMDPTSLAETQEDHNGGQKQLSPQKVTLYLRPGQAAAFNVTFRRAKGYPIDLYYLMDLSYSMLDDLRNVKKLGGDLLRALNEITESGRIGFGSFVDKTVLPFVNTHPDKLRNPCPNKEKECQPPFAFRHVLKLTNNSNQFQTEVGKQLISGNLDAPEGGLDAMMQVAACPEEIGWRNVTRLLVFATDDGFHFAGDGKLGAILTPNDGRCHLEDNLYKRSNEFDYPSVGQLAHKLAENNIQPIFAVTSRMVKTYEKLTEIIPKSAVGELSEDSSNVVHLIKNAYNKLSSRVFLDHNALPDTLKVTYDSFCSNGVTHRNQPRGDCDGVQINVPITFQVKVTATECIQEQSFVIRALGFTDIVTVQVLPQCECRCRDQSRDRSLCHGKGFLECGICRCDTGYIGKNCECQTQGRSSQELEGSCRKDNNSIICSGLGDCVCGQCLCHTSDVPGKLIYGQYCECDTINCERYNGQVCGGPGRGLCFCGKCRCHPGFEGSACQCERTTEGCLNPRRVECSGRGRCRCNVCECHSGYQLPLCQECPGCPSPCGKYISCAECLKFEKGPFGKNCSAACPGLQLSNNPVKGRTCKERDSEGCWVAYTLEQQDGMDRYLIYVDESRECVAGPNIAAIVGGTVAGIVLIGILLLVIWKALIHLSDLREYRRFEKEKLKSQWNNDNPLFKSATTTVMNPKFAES
CYP2C19 inh = inhibitors of human CYP2C19 | P33261 | CYP2C19 Supersomes, luciferin-H EGE luminescence, 30 min | inhibition, % at 5 µM | actives 21% (n = 96,000) | AID 778;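 active = CYP2C19 inhibition above a set limit at 5 µM in the primary screen, cut at about 50% in these data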;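 note: plate controls were negative control wells for no effect and 2.5 mM tranylcypromine positive control for full effect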
CYP2C19 act = cytochrome P450 2C19 (human) activation; P33261; activation factor at 5 µM; recombinant CYP2C19, luciferin-H EGE luminescence; active compounds read high; 0 = fully inhibited enzyme, 1 = untreated enzyme; 96,000 tested, under 10 active;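 active = activation factor of at least 2 at 5 µM in the primary screen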;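 note: 0 = wells with 2.5 mM tranylcypromine and 1 = vehicle-only wells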
Mac1 fbg enh = enhancers of human CD11b/CD18 binding to fibrinogen; AID 1499; activation, % at 10 µM; K562 CD11b/CD18 adhesion to fibrinogen, ATPlite luminescence; actives 0.07% (n = 93,000); P05107+P11215;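 active = 10 µM primary screen giving 50% or more activity, confirmed by 40% or more on retest at that dose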
CYP2C9 inh = blocks human cytochrome P450 2C9. inhibition, % at 5 µM. CYP2C9 Supersomes, luciferin-H conversion, luminescence. actives 20% (n = 96,000);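 active = blocking of liver enzyme CYP2C9 beyond about 50% at 5 µM, limit read from the data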
* marks the source's active call; other numbers are inactive results; nt = not tested or not shown.

SMILES | CYP2C9 act | CD11b adhes inh | CYP2C19 inh | CYP2C19 act | Mac1 fbg enh | CYP2C9 inh
CS(=O)(=O)N(CC(=O)N1CCN(Cc2ccccc2)CC1)C1CCCCC1 | 1.2 | 1.1 | -14.4 | 1.1 | -3.6 | -19.0
COc1ccc(CCN2C(=NC(=O)CC(C)C)SC3CS(=O)(=O)CC32)cc1 (stereo unspecified) | 0.4 | -0.9 | 82.1* | 0.2 | -5.0 | 56.1*
O=C1C(c2ccncc2)=C(O)c2ccccc21 | 0.1 | 17.8 | 49.7 | 0.5 | 1.1 | 92.4*
COc1ccc(C(=O)OCC(=O)c2ccccc2)cc1S(=O)(=O)N1CCOCC1 | 0.4 | -6.7 | 77.7* | 0.2 | 1.1 | 55.7*
CCOc1ccc(N(CC(=O)N2CC=C(c3ccccc3)CC2)S(=O)(=O)c2c(C)noc2C)cc1 | 0.7 | -6.5 | 63.5* | 0.4 | 3.9 | 30.8
COc1ccccc1NC(=O)C1CC(=O)N(c2ccc(F)cc2)C1 (stereo unspecified) | 0.9 | -30.8 | 21.1 | 0.8 | -2.4 | 9.3
COc1ccc(-c2cc(C(F)(F)F)nc(SCC(=O)N3CCOCC3)n2)cc1OC | 0.2 | 3.6 | 37.1 | 0.6 | -3.8 | 84.3*
Cn1c(C(=O)NCCCN2CCN(c3ccccc3F)CC2)cc2c(=O)n(C)c3ccccc3c21 | 0.5 | 13.4 | 65.6* | 0.3 | -4.0 | 50.0*
Cc1cccc(OCc2nnc(SCC(=O)Nc3cc(C)on3)n2C)c1 | 0.9 | -16.5 | 10.2 | 0.9 | 0.1 | 11.1
COC(=O)CNC(=O)C(C)NC(=O)OCc1ccccc1 (stereo unspecified) | 1.1 | -7.3 | -1.6 | 1 | 0.6 | -6.7
O=C(COC(=O)c1nc(Cl)ccc1Cl)c1ccc(Cl)s1 | nt | 17.7 | nt | nt | -1.7 | nt
O=C(c1ccco1)N1CCN(Cc2nnnn2CCc2ccccc2)CC1 | 0.9 | -6.1 | 12.8 | 0.9 | 3.9 | 13.9
CCCC1Cc2nc(N3CCCCC3)c(C#N)cc2CO1 (stereo unspecified) | 0.1 | 4.2 | 73.2* | 0.3 | 1.3 | 86.2*
COc1ccc(C2N(c3ccc(OC)cc3)C(=O)C3CCCN32)cc1 (stereo unspecified) | 0.6 | 1.1 | 9.9 | 0.9 | -3.8 | 40.0
Cc1cc(C)n(C(=O)CCCCCCCCC(=O)n2nc(C)cc2C)n1 | 0.4 | nt | 70.9* | 0.3 | nt | 58.4*
Cn1c(=O)c2c(nc(CN3CCN(c4ccccc4)CC3)n2Cc2ccccc2Cl)n(C)c1=O | 1.1 | 14.2 | -0.7 | 1 | -1.1 | -12.7
Cn1c(SCc2ccccc2)nnc1-c1cnccn1 | 0.9 | 3.3 | 25.0 | 0.8 | -3.8 | 7.5
CC(C)Sc1nc2ccccc2n1CC(N)=O | 1.1 | 0.5 | -2.9 | 1 | -2.2 | -12.3
CN1CCC(N(C)C(=O)c2ccccc2Nc2ccc(SC(F)F)cc2)CC1 | 0.9 | 1.1 | 6.6 | 0.9 | -0.1 | 11.7
CCN(C(=O)c1ccccc1Cl)c1ccccc1 | 1 | -8.1 | 62.1* | 0.4 | 2.3 | 3.9
C=CCSc1nnc(CSc2nc3sc4c(c3c(=O)[nH]2)CCCC4)n1-c1ccccc1 | 0.3 | 10.3 | 37.1 | 0.6 | 1.5 | 67.2*
COC(=O)[C@H](CCSC)NC(=O)Nc1ccc(C(C)=O)cc1 | 1.1 | 7.1 | -4.1 | 1 | -0.1 | -12.1
CCOc1ccccc1C(=O)N1CCC(n2nnc3cc(C(F)(F)F)ccc32)CC1 | 0.5 | -24.2 | 68.5* | 0.3 | 7.7 | 53.1*
CC(=O)NC(Cc1c[nH]c2ccccc12)C(=O)OCC(=O)Nc1ccc2c(c1)OCO2 (stereo unspecified) | 0.3 | 3.4 | 39.2 | 0.6 | 4.9 | 73.9*
CCOc1cc2[nH]c(=S)n(CCOC)c(=O)c2cc1OCC | 0.9 | 14.9 | -10.3 | 1.1 | 3.2 | 13.2
SMILES | CYP2C9 act | CD11b adhes inh | CYP2C19 inh | CYP2C19 act | Mac1 fbg enh | CYP2C9 inh
COc1ccc(N2CCN(C(=O)Cc3cccs3)CC2)cc1 | 0.7 | 1.6 | 53.7* | 0.5 | -0.6 | 34.3
COc1cc2ncnc(NCc3ccccc3C)c2cc1OC | 0.8 | -0.5 | 32.8 | 0.7 | 4.8 | 22.0
COc1ccccc1CNC(=O)c1ccc(S(=O)(=O)N2CCCC2)cc1 | 0.5 | 2.0 | 4.2 | 1 | 0.7 | 47.2
O=C(NCCO)c1cccc(S(=O)(=O)N2CCCCC2)c1 | 1.1 | 0.6 | -2.6 | 1 | -5.7 | -14.4
CC(NC(=O)Nc1cccc([N+](=O)[O-])c1)(C(F)(F)F)C(F)(F)F | 0.8 | 26.0 | 19.6 | 0.8 | -10.3 | 20.4
CCOC(=O)c1c(C)[nH]c(C(=O)COC(=O)C2CC2C)c1C (stereo unspecified) | 0 | -25.4 | 72.8* | 0.3 | -2.7 | 98.3*
COc1ccc(S(=O)(=O)Nc2c(C)ccc3nsnc23)cc1OC | 1 | -7.5 | 69.4* | 0.3 | -0.2 | 2.7
NC(=O)COc1ccc(C2c3c(oc4ccccc4c3=O)C(=O)N2CC2CCCO2)cc1 (stereo unspecified) | 1 | 4.7 | -18.2 | 1.2 | 4.0 | -3.5
O=C(COc1ccccc1)Nc1ccc(S(=O)(=O)N2CCCC2)cc1 | 0.8 | -11.8 | -10.5 | 1.1 | -2.2 | 21.9
COC(=O)c1ccc(-c2ccco2)n1Cc1ccccc1Cl | 0.4 | 1.1 | 16.4 | 0.8 | 3.0 | 63.2*
COc1ccc(C2CC(c3ccc(Cl)cc3)n3nc(N)nc3N2)cc1 (stereo unspecified) | 1 | -6.1 | 37.7 | 0.6 | -1.7 | -3.7
Cc1nc2sccn2c1-c1csc(NCc2ccccc2)n1 | 0.4 | 108.9* | 89.6* | 0.1 | -9.1 | 61.6*
O=C(Cn1nc(Cc2cccnc2)c2ccccc2c1=O)N1CCN(C(=O)c2ccco2)CC1 | 0.5 | -9.6 | 8.1 | 0.9 | -0.1 | 49.5
O=C(Cn1cc2c(n1)CCCC2)N1CCOCC1 | 0.8 | -2.9 | 4.7 | 1 | -1.2 | 22.5
C#CCNc1cc(C)nc2ncnn12 | 1 | 1.3 | -6.6 | 1.1 | 0.6 | -0.2
O=c1cc(-c2ccccc2)[nH]c2[nH]n(-c3ccccc3)c(=O)c12 | 0.4 | -7.5 | 0.0 | 1 | 1.3 | 56.5*
CC1=CC(C)(C)N(S(=O)(=O)c2ccc(F)cc2)c2ccccc21 | 0.5 | 18.6 | 58.3* | 0.4 | -0.9 | 46.1
CC1(C)Cc2c(c(-c3ccccc3)nc3[nH][nH]c(=O)c23)CO1 | 1 | -0.4 | 56.9* | 0.4 | 4.7 | 3.0
O=C(CCCOc1ccccc1)Nc1nccs1 | 0.5 | 2.0 | 86.0* | 0.1 | -1.5 | 50.8*
CC(C)N(Cc1nc(-c2ccccc2)no1)C(=O)c1ccc(Cl)cc1 | 0.2 | 7.6 | 78.7* | 0.2 | 3.2 | 79.5*
CCOc1c(Cl)cc(C2NC(=O)NC(C)=C2C(=O)NCc2ccccc2)cc1OC (stereo unspecified) | 0.8 | -6.6 | 4.7 | 1 | 5.1 | 19.0
Cn1c(SCc2nc3ccccc3[nH]2)nnc1-c1cccs1 | 0.8 | -9.1 | 77.6* | 0.2 | -4.7 | 19.7
CC(=O)N1C(C(=O)O)CSC1c1ccc(C)cc1 (stereo unspecified) | 1.1 | 0.5 | -24.7 | 1.2 | 0.4 | -9.4
